Screening results (PubChem)
Hits are enriched below; roughly 1.5% of the tested compounds scored in any of these assays.
AID504770 = growth inhibitors of E. coli YBA685 in a screen for V. cholerae RctB (chromosome II replication) inhibitors; z-score (test concentration not listed); E. coli YBA685 rctB-dependent plasmid, OD600 growth, 3 h; stronger effect = lower value; 130,000 tested, 0.27% active; in the data active = z-score below about -2, passing the limit was not always enough
MbtI inh = blocks the Mycobacterium tuberculosis siderophore enzyme MbtI | purified MbtI enzyme, fluorescence intensity read-out | inhibition, % (concentration not given with the values) | 100,000 tested, 0.89% active; in the data active = inhibition mostly above about 56%, no sharp cut-off; inactive = mostly below about 77%
Target sequence (P9WFX0 whole entry, looked up): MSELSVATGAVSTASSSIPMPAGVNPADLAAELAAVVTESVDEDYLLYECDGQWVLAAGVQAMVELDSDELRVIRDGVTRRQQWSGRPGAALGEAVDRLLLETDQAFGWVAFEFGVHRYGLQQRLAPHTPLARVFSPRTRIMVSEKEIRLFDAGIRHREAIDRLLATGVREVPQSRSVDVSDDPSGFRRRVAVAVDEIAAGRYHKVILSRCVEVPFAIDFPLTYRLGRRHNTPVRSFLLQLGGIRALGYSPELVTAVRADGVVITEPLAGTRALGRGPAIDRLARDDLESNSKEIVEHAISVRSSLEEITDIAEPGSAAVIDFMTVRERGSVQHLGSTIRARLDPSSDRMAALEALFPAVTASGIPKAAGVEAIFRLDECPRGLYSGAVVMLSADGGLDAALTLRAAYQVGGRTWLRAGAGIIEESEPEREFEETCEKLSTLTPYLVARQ
PV pol inh = inhibitors of poliovirus RNA polymerase binding and polymerization; 150,000 tested, 0.66% active; % elongation, % (compound at 16.7 µg/mL); poliovirus polymerase elongation, fluorescence polarization; stronger effect = lower value; AID 588519; in the data active = % elongation below about 90%
Mtb MenB inh = blocks the Mycobacterium tuberculosis MenB enzyme | P9WNP5 | MenB enzyme assay, absorbance read-out | inhibition, % (test concentration not listed) | 100,000 tested, 0.43% active; in the data active = inhibition above about 21%, passing the limit was not always enough
Of the large screens only hits and unclear results are named; the others gave an inactive call.

FC(F)(F)c1nc2c(cnn2Cc2ccccc2)c2nnnn12	none
O=C(C[n+]1cccc(C(=O)Nc2ccccc2)c1)c1ccc(N2C(=O)c3ccccc3C2=O)cc1	MbtI inh 57
S=C(c1ccc(Cl)cc1)N1CCCCC1	none
S=c1[nH]nc(CNc2cccc(Cl)c2)o1	MbtI inh 83.7
N#Cc1cccc(N2C(=O)C=CC2=O)c1	AID504770 -2.8 (no result: MbtI inh, PV pol inh, Mtb MenB inh)
Cc1ccc(S(=O)(=O)c2ccc(C)cc2)cc1	none
Cc1cc(NC(=O)CSc2ccccc2)no1	Mtb MenB inh 32.1
CC(C)(C)C(=O)CC(C)(O)c1ccc(Cl)cc1 (configuration not stated)	none (no result: PV pol inh, Mtb MenB inh)
CCOc1ccc(C(=O)c2ccccc2C(=O)O)cc1OCC	PV pol inh 47.0
CCn1c(=S)[nH]c2ccccc21	none
COc1cc(C=C(C#N)C#N)ccc1O	MbtI inh 59.3
O=C(c1ccco1)N1CCN(CC(O)COC(c2ccc(Cl)cc2)c2ccc(Cl)cc2)CC1 (configuration not stated)	none
Cc1ccc(CNS(=O)(=O)c2ccc3oc(=O)c4ncn(C)c4c3c2)cc1	none
O=C(O)c1cc(-c2ccco2)nc2ccc(Br)cc12	PV pol inh 73.0 (no result: MbtI inh)
Cc1ccc(/C=C2/C=CC(=O)O2)o1	PV pol inh 81.0 (no result: MbtI inh)
O=c1cc(CSc2ccc(Cl)cc2)[nH]c(=S)[nH]1	MbtI inh 58
Cc1cccc(NC(=S)N2CCCCC2C(N)=O)c1 (configuration not stated)	MbtI inh 58
S=C(NC1CCCCC1)Sc1ccc(Cl)cc1	MbtI inh 56
CCOc1ccc(-c2csc(Cn3c(CN4CCN(C)CC4)nc4ccccc4c3=O)n2)cc1	MbtI inh 85, PV pol inh 66
Cc1oc2c(c1C(=O)O)C(=O)c1ccccc1C2=O	PV pol inh 66
Cc1nn(CCC(N)=S)c2nc(-c3ccccc3)ccc12	PV pol inh 73
COc1cc(SC)ccc1C(=O)N(C)Cc1nc2ccccc2c(=O)[nH]1	none
Cc1cc(NC(=O)CCc2ccccc2)no1	none (no result: MbtI inh, PV pol inh, Mtb MenB inh)
O=C(/C=C/Sc1nc2ccccc2o1)c1ccccc1	MbtI inh 54.0
CC(=O)N1CCN(C(=O)c2c(Cl)nc3sccn23)CC1	none (no result: Mtb MenB inh)
O=C(O)CC(CP(c1ccccc1)c1ccccc1)C(=O)O (configuration not stated)	none
Cc1ccc(/C=C2/CC(C)C/C(=C\c3ccc(C)o3)C2=O)o1 (configuration not stated)	MbtI inh 92.2
Cn1cc(Br)c(N2C(=O)C=CC2=O)n1	AID504770 -4.15, MbtI inh 94.7
Cc1cc(C)n(CCc2nc(-c3ccc(C)c(C)c3)cs2)n1	MbtI inh 73, PV pol inh 82
O=C(CSc1ccc2nc(-c3ccccc3)cn2n1)Nc1ccccc1	PV pol inh 87 (no result: AID504770, MbtI inh, Mtb MenB inh)
O=C(CCS(=O)(=O)c1ccccc1)N(Cc1cccnc1)c1nc2ccc(F)cc2s1	none (no result: AID504770, MbtI inh, Mtb MenB inh)
Cc1ccc(/C=C2\CCCc3ccccc3C2=O)o1	none
Cc1ccc(NC(=S)N2CCCN(c3ncc(C(F)(F)F)cc3Cl)CC2)c(C)c1	none
N#CC(C(=O)c1ccco1)c1nc2ccccc2[nH]1 (configuration not stated)	MbtI inh 98
O=C1[C@H]2CSC3(C(=O)c4ccccc4C3=O)N2C(=O)[C@H]2CSC3(C(=O)c4ccccc4C3=O)N12	MbtI inh 99.8
CC(C)(C)NCC(O)c1ccccc1Cl (configuration not stated)	Mtb MenB inh 54.7
COC(=O)c1cc(-c2ccco2)nc2c1cnn2Cc1ccc2c(c1)OCO2	PV pol inh 71
CCn1cc(C(=O)Nc2ccccc2Br)c(=O)c2cc(F)c(N3CCN(C(C)=O)CC3)cc21	none
O=C(Nc1ccc2c(c1)C(=O)OC2)c1ccccc1	none (no result: MbtI inh, PV pol inh, Mtb MenB inh)
Cc1ccc(C(=O)CBr)cc1C	MbtI inh 88.4 (no result: Mtb MenB inh)
CC1(C)Cc2c(c(N3CCNCC3)[nH]c(=S)c2C#N)CO1	MbtI inh 94.5
CC(=O)Nc1ccc(Cl)cn1	none
Cc1cc(C)n(C(=O)C(C)NC(=O)c2ccccc2)n1 (configuration not stated)	Mtb MenB inh 23.4 (no result: MbtI inh)
C=CCNC(=S)Nc1ccccc1	none
Cc1ccccc1-c1ocnc1C(=O)Nc1cccnc1	Mtb MenB inh 30
COC(=O)c1ccc(OCC(O)CN(Cc2ccccc2O)C2CCCCC2)c(OC)c1 (configuration not stated)	none
CCN1C(=O)/C(=C2/Sc3ccc(OC)cc3N2CC)SC1=Nc1ccc2c(c1)OCCO2	none
CC(C)Oc1ccc(CNC(=O)c2cnc3sc(N4CCCC4)nn3c2=O)cc1	PV pol inh 15 (no result: AID504770, MbtI inh, Mtb MenB inh)
COCCN1C(=O)C=CC1=O	AID504770 -3.5, MbtI inh 62 (no result: Mtb MenB inh)
CN(C)S(=O)(=O)c1cc(C(=O)O)c(N2CCCCC2)cc1Cl	none
S=c1[nH]c2ccccc2n1CCc1ccccc1	MbtI inh 81, PV pol inh 67
Cc1noc(C)c1/C=N/NC(=S)Nc1ccc(SC(F)F)cc1	none
CCO/C=C1\C(=O)N(C)C(=O)c2ccccc21	PV pol inh 10 (no result: Mtb MenB inh)
Cc1cc(-n2sc3ccccc3c2=O)c2ccccc2n1	none
CCn1c(-c2cc(OC)ccc2OC)csc1=Nc1ccc(O)cc1	MbtI inh 66, PV pol inh 87
Cc1ccc(OC(=O)c2cccnc2)cc1	Mtb MenB inh 52
CCOC(=O)c1c(-c2ccccc2)csc1NC(=O)c1cc(-c2ccc(Br)cc2)on1	PV pol inh 78 (no result: AID504770, MbtI inh, Mtb MenB inh)
CCCCS(=O)(=O)Nc1ccc(C)cn1	PV pol inh 83.0
Cc1cc(C)c(S(=O)(=O)N2CCCCC2)cc1C	none (no result: MbtI inh, PV pol inh, Mtb MenB inh)
CC1CCN(C(=O)c2ccc(C(C)(C)C)cc2)CC1	none (no result: MbtI inh)
O=C(COc1ccc(Cl)cc1Cl)NO	AID504770 -5.4 (no result: MbtI inh, PV pol inh, Mtb MenB inh)
CN1C(=O)S/C(=C/c2ccc(-c3ccc(C(=O)O)c(Cl)c3)o2)C1=O	none
CC1CCc2c(sc3nc(CN4CCCC4)[nH]c(=O)c23)C1 (configuration not stated)	none
CC1CCN(C(=S)c2ccc(O)cc2)CC1	MbtI inh 98.5
CCC(C)NC(=O)c1ccc2c(=O)n(CCC3=CCCCC3)c(=O)[nH]c2c1 (configuration not stated)	none (no result: MbtI inh, PV pol inh, Mtb MenB inh)
NC(=S)Cc1ccc(CC(N)=S)o1	MbtI inh 82
CC1=NN(c2ccccc2)C(=O)C1C1C(=O)N(c2ccccc2)N=C1C (configuration not stated)	none
NS(=O)(=O)c1ccc(NC(=O)CC2SC(=O)NC2=O)cc1 (configuration not stated)	none
CCOC(=O)c1c(NC(=O)c2ccc(Br)cc2)sc2c1CCCC2	PV pol inh 87 (no result: AID504770, MbtI inh, Mtb MenB inh)
Cc1ccc(S(=O)(=O)c2ccccc2)cc1S	PV pol inh 62 (no result: MbtI inh)
O=C(Nc1ccc2c(c1)OCO2)c1cnn2c(C(F)(F)F)cc(-c3ccco3)nc12	none
CC(=O)Nc1ccc2c(c1)nc(C)n2C	none (no result: MbtI inh)
OCCSc1n[nH]c(-c2ccccc2)n1	none
O=C(c1ccco1)n1c(=S)nc2ccccn21	PV pol inh 83 (no result: MbtI inh)
CC(C)C(=O)Nc1cccc2nsnc12	none (no result: MbtI inh)
CCOC(=O)c1cc2ccccc2n1C	none
COc1ccc(NC(=S)NN)cc1Cl	MbtI inh 92
Cc1cc(C(F)(F)F)c(C#N)c(=S)[nH]1	none
O=C(CC1Sc2ncnn2C1=O)Nc1ccccc1 (configuration not stated)	MbtI inh 100.0
C=CCn1c(=N)n(CC(O)COc2cccc(C)c2)c2ccccc21 (configuration not stated)	none
CC(C)SC1OC(CO)C(O)C(O)C1O (configuration not stated)	none (no result: MbtI inh, PV pol inh, Mtb MenB inh)
